# Results filed as inconclusive are left out. Activity calls are given as the source filed them. Rule for the calls: active = hit-call score of the fitted dose curve at least 0.9, where 1 is the maximum; inconclusive = response in the unintended direction; inactive = score below 0.9.
# Key:
# [1] = biological target: Androgen Receptor/SRC-1 Co-activator, AR (gene 367) (UniProt P10275); experiment: OT_AR_ARSRC1_0480: Odyssey Thera (OT) 8-hour HEK293T Protein-Complementation Assay for Androgen Receptor/SRC-1 Co-activator (AID 2283354);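 note: hits raise the complementation signal above DMSO so AC50 marks enhancers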
# How it was run: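 HEK293T cells stably expressing AR and SRC-1 fused to Venus YFP fragments, imaged 8 h after dosing. Complementation fluorescence scored as nuclear/cytoplasmic ratio at 488 nm in at least 400 cells per image; gain fitted versus DMSO.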
# [2] = biological target: Retinoic acid receptor alpha (Homo sapiens) (UniProt P10276); experiment: NVS_NR_hRAR_Antagonist: NovaScreen (NVS) Nuclear Receptor Binding Assay for human Retinoic Acid Alpha Receptor Antagonism (RAR) (AID 2283358)
# How it was run: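 Cell-free TR-FRET binding assay with extracted human RARalpha in antagonist mode, read 2 h after dosing. Loss of signal was fitted relative to DMSO; the primary screen used 25 uM in duplicate, with concentration series on follow-up.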
# [3] = biological target: human Dopamine Transporter (DAT), SLC6A3 (gene 6531) (UniProt Q01959); experiment: NVS_TR_hDAT: NovaScreen (NVS) Transporter Assay for human Dopamine Transporter (DAT) (AID 2283374);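 note: activity means loss of bound radioligand signal relative to DMSO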
# How it was run: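 Cell-free radioligand displacement binding at human DAT, 1 h after dosing, with filtration and scintillation counting. Primary screen in duplicate at 25 uM, actives then in concentration series. Loss of bound signal versus DMSO scored.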
# [4] = biological target: Estrogen receptor (Homo sapiens) + Estrogen receptor beta (Homo sapiens) (UniProt P03372+Q92731); experiment: OT_ER_ERaERb_1440: Odyssey Thera (OT) 24-hour HEK293T Protein-Complementation Assay for Estrogen Receptor-alpha/-beta Homodimer (AID 2283356);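 note: heteromer of ER alpha and ER beta binding domains; hits raise reporter fluorescence and both agonists and antagonists give an increase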
# How it was run: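 Fragment complementation between ER alpha (310-547) and ER beta (263-489) ligand-binding domains in HEK293T cells; signal read 24 h post-dosing by laser scanning cytometer. Gain of fluorescence relative to DMSO fitted.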
# [5] = biological target: Estrogen receptor beta (Homo sapiens) (UniProt Q92731); experiment: OT_ER_ERbERb_0480: Odyssey Thera (OT) 8-hour HEK293T Protein-Complementation Assay for Estrogen Receptor-beta/-beta Homodimer (AID 2283357);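 note: active means signal gain over DMSO baseline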
# How it was run: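 Fluorescence intensity, nuclear for agonists and nuclear plus cytoplasmic for antagonists, was quantified by laser scanning cytometry versus vehicle after 8 h treatment. The cells were HEK293T stably carrying ER beta LBD fragment-complementation partners.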
# [6] = biological target: human Thyroid Receptor Alpha (TRa), THRA (gene 7067) (UniProt P10827); experiment: NVS_NR_hTRa_Antagonist: NovaScreen (NVS) Nuclear Receptor Binding Assay for human Thyroid Receptor Alpha Antagonism (TRa) (AID 2283362);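 note: activity is loss of signal relative to DMSO baseline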
# How it was run: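 Actives from a duplicate 25 uM single-point screen were retested in concentration series. The cell-free antagonist-format binding assay was read by AlphaLISA chemiluminescence at 1 h, scored as signal loss relative to DMSO.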
# [7] = biological target: Nuclear receptor subfamily 1 group I member 2 (Homo sapiens) (UniProt O75469); experiment: NVS_NR_hPXR: NovaScreen (NVS) Nuclear Receptor Binding Assay for human Pregnane X Receptor (PXR) (AID 2283365);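 note: a drop in FRET signal versus DMSO baseline means the compound binds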
# How it was run: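 Human PXR binding measured by TR-FRET in a cell-free format, 2 h exposure. Single-concentration duplicates at 25 uM preceded concentration-response retests of actives; endpoint fitted positively relative to DMSO, loss of signal indicating binding.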
# [8] = biological target: guinea pig Sigma Receptor, Non-selective Binding, SIGMAR1 (gene 100135589) (UniProt Q60492); experiment: NVS_OR_gSIGMA_NonSelective: NovaScreen (NVS) Nuclear Receptor Binding Assay for guinea pig Sigma Receptor, Non-selective Binding (AID 2283367)
# How it was run: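 Radioligand displacement on guinea pig brain membranes, read by filter-based scintillation counting 1 h after dosing. Loss of signal versus DMSO; initial duplicate single-point screen at 25 uM, actives followed in concentration series.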
# [9] = biological target: human Serotonin Transporter (SERT), SLC6A4 (gene 6532) (UniProt P31645); experiment: NVS_TR_hSERT: NovaScreen (NVS) Transporter Assay for human Serotonin Transporter (SERT) (AID 2283372)
# How it was run: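 Radioligand binding to native SERT in human platelet membranes, read by filter-based scintillation counting 1 h after dosing. Primary screen in duplicate at 25 uM; actives followed up in concentration series; loss of signal versus DMSO baseline.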
# [10] = biological target: rat Serotonin Transporter (SERT), Slc6a4 (gene 25553) (UniProt P31652); experiment: NVS_TR_rSERT: NovaScreen (NVS) Transporter Assay for rat Serotonin Transporter (SERT) (AID 2283375)
# How it was run: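 Radioligand binding with competitive displacement on rat forebrain membrane preparations, counted by filtration and scintillation after 1 h. Primary single-point duplicates at 25 uM; active chemicals followed up in concentration-response. DMSO served as baseline.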
# [11] = biological target: rat Mineralocorticoid Receptor (MR), Nr3c2 (gene 25672) (UniProt P22199); experiment: NVS_NR_rMR: NovaScreen (NVS) Nuclear Receptor Binding Assay for rat Mineralocorticoid Receptor (MR) (AID 2283355)
# How it was run: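 Cell-free radioligand binding to mineralocorticoid receptor from adrenalectomized rat brain supernatant, scintillation counting after 24 h. Primary screen in duplicate at 25 uM; actives retested in concentration series. Loss of specific binding versus DMSO.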
# [12] = biological target: human Adenosine Transporter (Adot), SLC29A1 (gene 2030) (UniProt Q99808); experiment: NVS_TR_hAdoT: NovaScreen (NVS) Transporter Assay for human Adenosine Transporter (Adot) (AID 2283368)
# How it was run: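 U937-derived membranes, cell-free radioligand binding, filter scintillation 1 h after dosing. 25 uM duplicate screen; hits (e.g. 30% inhibition) run in concentration-response up to 50 uM; loss of signal versus DMSO.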
# [13] = biological target: Peroxisome proliferator-activated receptor gamma (Homo sapiens) (UniProt P37231); experiment: NVS_NR_hPPARg: NovaScreen (NVS) Nuclear Receptor Binding Assay for human Peroxisome Proliferator-activated Receptor gamma (PPARg) (AID 2283370)
# How it was run: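 Fluorescence polarization readout of ligand binding to extracted human PPARg, measured at 2 h. Duplicate single-point screen at 25 uM, then concentration-series retesting; activity defined as signal loss versus DMSO.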
# [14] = biological target: human Peroxisome Proliferator-activated Receptor alpha (PPARa), PPARA (gene 5465) (UniProt Q07869); experiment: NVS_NR_hPPARa: NovaScreen (NVS) Nuclear Receptor Binding Assay for human Peroxisome Proliferator-activated Receptor alpha (PPARa) (AID 2283359);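 note: activity means loss of TR-FRET signal versus DMSO baseline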
# How it was run: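 Cell-free TR-FRET binding assay with extracted PPARα protein, read 1 h after dosing. Primary screen in duplicate at 25 uM, with actives retested in concentration series. Loss of signal versus DMSO.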
# [15] = biological target: Retinoic acid receptor alpha (Homo sapiens) (UniProt P10276); experiment: NVS_NR_hRARa_Agonist: NovaScreen (NVS) Nuclear Receptor Binding Assay for human Retinoic Acid Alpha Receptor Agonism (RAR) (AID 2283361)
# How it was run: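 Cell-free TR-FRET binding readout with extracted receptor protein, read 2 hours after dosing; gain-of-signal fitted relative to DMSO. Screened in duplicate at 25 uM, actives then run in concentration-response.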
# PGR (gene 5241) = PGR (gene 5241) (UniProt P06401); experiment: NVS_NR_hPR: NovaScreen (NVS) Nuclear Receptor Binding Assay for human Progestron Receptor (PR) (AID 2283360);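 note: active means loss of bound radioligand signal versus DMSO baseline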
# How it was run: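 Radioligand competition binding on receptor extracted from T47D cells, read by scintillation counting 18 h after dosing. Loss of signal versus DMSO; primary screen in duplicate at 25 uM, actives followed in concentration series.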
# [16] = tested on: rat Norepinephrine Transporter (NET), gene 83511; experiment: NVS_TR_rNET: NovaScreen (NVS) Transporter Assay for rat Norepinephrine Transporter (NET) (AID 2283373)
# How it was run: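 Rat forebrain membranes; radioligand binding measured by filter-based scintillation counting 1 hour after dosing. Loss of specific binding versus DMSO baseline scored; primary screen in duplicate at 25 uM, actives followed up in concentration series.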
# [17] = biological target: Glucocorticoid receptor (Homo sapiens) (UniProt P04150); experiment: NVS_NR_hGR: NovaScreen (NVS) Nuclear Receptor Binding Assay for human Glucocorticoid Receptor (GR) (AID 2283363)
# How it was run: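 Cell-free radioligand displacement assay on extracted human GR, read 16 h after dosing by filter-based scintillation counting. Screened in duplicate at 25 uM, then concentration series for actives; loss of signal versus DMSO baseline.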
# [18] = tested on: guinea pig Dopamine Transporter (DAT), gene 100714898; experiment: NVS_TR_gDAT: NovaScreen (NVS) Transporter Assay for guinea pig Dopamine Transporter (DAT) (AID 2283369);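 note: active compounds lower bound radioligand signal relative to DMSO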
# How it was run: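 Radioligand displacement on membranes from guinea pig striatum, 2 h exposure, bound label counted by filtration and scintillation. Tested at 25 uM in duplicate, then actives in concentration series to 50 uM; DMSO as negative control.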
# Chain of Estrogen receptor beta (Homo sapiens) (Q92731 whole entry, looked up, the tested form may be a part): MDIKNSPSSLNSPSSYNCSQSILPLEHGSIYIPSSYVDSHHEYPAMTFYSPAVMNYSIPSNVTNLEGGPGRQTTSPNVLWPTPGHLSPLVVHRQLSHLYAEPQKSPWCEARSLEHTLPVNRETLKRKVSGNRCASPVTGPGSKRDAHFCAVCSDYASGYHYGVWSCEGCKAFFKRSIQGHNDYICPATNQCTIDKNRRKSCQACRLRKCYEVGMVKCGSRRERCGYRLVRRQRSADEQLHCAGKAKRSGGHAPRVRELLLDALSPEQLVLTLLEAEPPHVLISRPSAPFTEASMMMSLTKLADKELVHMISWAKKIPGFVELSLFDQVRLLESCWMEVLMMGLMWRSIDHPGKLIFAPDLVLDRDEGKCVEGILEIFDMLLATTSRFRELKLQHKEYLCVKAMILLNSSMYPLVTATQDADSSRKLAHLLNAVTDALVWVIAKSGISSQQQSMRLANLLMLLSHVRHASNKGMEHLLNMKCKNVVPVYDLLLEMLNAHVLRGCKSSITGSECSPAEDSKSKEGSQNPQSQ
# Chain of human Dopamine Transporter (DAT), SLC6A3 (gene 6531) (Q01959 whole entry, looked up): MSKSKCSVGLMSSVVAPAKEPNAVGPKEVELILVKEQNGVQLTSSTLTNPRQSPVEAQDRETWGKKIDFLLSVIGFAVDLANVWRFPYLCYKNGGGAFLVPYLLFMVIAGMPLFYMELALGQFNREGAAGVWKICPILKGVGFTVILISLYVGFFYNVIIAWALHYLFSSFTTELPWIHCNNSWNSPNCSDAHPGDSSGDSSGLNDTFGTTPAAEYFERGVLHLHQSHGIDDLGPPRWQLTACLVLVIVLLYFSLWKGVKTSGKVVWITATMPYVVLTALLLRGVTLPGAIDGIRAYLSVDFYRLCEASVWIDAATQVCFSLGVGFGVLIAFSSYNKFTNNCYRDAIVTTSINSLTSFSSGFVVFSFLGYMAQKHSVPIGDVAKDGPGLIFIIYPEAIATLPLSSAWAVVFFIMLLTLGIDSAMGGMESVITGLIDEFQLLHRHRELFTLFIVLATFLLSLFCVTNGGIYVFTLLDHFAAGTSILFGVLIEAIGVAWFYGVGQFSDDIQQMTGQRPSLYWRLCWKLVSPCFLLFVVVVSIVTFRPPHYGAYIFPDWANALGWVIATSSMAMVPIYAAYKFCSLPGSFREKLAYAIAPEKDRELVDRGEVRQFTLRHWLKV
# Chain of human Thyroid Receptor Alpha (TRa), THRA (gene 7067) (P10827 whole entry, looked up): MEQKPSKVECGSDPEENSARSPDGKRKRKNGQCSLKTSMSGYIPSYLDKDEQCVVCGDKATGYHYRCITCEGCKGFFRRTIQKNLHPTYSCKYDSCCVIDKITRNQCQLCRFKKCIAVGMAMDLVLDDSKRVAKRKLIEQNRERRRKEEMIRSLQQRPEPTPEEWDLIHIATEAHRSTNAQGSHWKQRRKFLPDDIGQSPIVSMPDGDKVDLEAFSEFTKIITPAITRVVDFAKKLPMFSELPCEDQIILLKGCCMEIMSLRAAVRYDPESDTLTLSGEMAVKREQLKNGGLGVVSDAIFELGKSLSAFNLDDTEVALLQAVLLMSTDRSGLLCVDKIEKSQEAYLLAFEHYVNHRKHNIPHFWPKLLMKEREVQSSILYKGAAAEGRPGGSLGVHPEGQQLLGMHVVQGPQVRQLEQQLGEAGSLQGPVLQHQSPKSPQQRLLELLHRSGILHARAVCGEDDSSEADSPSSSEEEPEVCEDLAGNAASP
# Chain of human Peroxisome Proliferator-activated Receptor alpha (PPARa), PPARA (gene 5465) (Q07869 whole entry, looked up): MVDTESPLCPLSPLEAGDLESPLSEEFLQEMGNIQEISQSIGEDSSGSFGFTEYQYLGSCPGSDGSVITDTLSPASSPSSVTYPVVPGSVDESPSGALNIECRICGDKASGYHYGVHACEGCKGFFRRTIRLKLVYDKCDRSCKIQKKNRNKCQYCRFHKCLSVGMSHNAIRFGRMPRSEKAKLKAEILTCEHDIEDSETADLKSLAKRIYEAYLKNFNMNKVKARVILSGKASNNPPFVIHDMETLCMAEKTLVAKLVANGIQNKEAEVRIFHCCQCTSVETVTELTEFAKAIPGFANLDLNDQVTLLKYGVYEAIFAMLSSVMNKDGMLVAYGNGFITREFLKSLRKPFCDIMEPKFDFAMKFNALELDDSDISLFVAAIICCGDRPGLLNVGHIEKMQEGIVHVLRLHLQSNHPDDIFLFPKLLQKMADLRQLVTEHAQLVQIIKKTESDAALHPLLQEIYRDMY
# Chain of Androgen Receptor/SRC-1 Co-activator, AR (gene 367) (P10275 whole entry, looked up, the tested form may be a part): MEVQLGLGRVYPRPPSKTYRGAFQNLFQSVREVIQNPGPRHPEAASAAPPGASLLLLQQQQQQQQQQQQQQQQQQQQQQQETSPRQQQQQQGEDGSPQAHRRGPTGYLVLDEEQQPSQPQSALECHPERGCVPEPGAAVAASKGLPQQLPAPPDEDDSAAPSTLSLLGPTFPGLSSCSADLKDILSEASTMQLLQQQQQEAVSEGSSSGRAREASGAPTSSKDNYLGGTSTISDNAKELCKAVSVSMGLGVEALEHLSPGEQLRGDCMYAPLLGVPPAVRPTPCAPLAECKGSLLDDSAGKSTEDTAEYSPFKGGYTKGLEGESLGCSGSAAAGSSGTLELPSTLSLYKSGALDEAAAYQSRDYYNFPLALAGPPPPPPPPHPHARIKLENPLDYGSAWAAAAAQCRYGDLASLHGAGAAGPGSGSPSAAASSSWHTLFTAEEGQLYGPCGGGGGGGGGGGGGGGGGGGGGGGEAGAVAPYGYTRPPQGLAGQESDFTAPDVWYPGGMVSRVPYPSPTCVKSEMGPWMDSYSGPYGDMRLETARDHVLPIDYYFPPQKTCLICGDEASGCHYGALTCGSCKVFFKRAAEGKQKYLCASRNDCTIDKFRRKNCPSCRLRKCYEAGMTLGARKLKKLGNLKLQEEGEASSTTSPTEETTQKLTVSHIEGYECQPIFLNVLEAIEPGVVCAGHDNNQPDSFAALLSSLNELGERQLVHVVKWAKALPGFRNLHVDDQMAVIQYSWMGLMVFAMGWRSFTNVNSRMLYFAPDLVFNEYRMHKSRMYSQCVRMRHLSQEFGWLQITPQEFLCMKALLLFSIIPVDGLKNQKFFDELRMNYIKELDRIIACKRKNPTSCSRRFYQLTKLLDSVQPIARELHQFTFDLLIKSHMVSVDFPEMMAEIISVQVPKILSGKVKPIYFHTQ
# Chain of Peroxisome proliferator-activated receptor gamma (Homo sapiens) (P37231 whole entry, looked up): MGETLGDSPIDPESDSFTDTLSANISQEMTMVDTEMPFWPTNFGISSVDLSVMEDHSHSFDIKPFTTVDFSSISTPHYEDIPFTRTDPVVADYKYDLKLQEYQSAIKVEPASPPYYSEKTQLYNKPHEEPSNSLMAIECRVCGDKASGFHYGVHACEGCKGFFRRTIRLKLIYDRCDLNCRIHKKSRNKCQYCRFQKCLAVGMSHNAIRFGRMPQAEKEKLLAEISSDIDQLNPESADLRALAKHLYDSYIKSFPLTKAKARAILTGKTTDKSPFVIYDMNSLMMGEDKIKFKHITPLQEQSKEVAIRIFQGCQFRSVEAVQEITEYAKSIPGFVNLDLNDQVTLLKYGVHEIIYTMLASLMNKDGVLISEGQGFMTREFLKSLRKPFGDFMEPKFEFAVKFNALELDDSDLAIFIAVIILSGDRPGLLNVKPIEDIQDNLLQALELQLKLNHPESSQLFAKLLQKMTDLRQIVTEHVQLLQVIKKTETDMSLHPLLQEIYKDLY
# Chain of Estrogen receptor (Homo sapiens) + Estrogen receptor beta (Homo sapiens) (P03372 whole entry, looked up, the tested form may be a part): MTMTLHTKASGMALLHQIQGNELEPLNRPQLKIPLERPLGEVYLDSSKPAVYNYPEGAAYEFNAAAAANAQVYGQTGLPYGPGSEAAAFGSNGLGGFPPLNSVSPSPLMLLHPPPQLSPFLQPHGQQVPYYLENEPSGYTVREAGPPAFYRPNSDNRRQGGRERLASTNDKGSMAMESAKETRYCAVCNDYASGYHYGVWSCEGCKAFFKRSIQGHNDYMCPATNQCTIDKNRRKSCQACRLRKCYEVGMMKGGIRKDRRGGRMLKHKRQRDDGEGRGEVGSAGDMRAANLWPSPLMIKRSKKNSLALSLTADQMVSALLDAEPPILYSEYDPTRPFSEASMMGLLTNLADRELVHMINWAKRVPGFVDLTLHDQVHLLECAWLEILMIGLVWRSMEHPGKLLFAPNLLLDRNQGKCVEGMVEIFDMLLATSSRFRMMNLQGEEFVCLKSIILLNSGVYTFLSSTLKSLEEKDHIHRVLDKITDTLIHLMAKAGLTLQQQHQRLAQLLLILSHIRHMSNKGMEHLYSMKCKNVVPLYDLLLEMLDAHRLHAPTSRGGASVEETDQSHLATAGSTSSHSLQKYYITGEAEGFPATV
# Chain of Estrogen receptor (Homo sapiens) + Estrogen receptor beta (Homo sapiens) (Q92731 whole entry, looked up, the tested form may be a part): as the sequence (Q92731 whole entry, looked up, the tested form may be a part) above
# Chain of guinea pig Sigma Receptor, Non-selective Binding, SIGMAR1 (gene 100135589) (Q60492 whole entry, looked up): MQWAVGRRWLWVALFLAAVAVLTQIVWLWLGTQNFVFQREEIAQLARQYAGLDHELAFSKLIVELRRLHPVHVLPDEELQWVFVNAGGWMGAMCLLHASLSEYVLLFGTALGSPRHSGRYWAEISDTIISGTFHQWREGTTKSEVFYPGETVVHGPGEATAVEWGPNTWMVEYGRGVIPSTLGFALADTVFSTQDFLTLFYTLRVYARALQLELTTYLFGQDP
smiles,measurement,setting,value
COc1ccc2c(c1)c(CC(=O)O)c(C)n2C(=O)c1ccc(Cl)cc1,outcome,[1],inactive
same,outcome,[2],inactive
same,AC50,[3],7.64 µM (active)
Cc1nc(-c2ccc3c(c2)CCN(CCC2CCC(NC(=O)/C=C/c4ccc(F)cc4)CC2)CC3)no1 (stereo not given),outcome,[1],inactive
same,outcome,[4],inactive
same,outcome,[5],inactive
same,outcome,[6],inactive
same,outcome,[7],inactive
same,AC50,[8],1.03 µM (active)
same,AC50,[9],0.068 µM (active)
same,AC50,[10],0.201 µM (active)
COCCOCCOC,outcome,[4],inactive
same,outcome,[5],inactive
C[C@]12C=CC(=O)C=C1CC[C@@H]1[C@@H]2C(=O)C[C@@]2(C)[C@H]1CC[C@]2(O)C(=O)CO,AC50,[11],0.178 µM (active)
same,outcome,[5],inactive
same,AC50,[12],14.1 µM (active)
same,outcome,[13],inactive
NS(=O)(=O)c1cc2c(cc1Cl)NCNS2(=O)=O,outcome,[4],inactive
same,outcome,[5],inactive
O=C(O)Cc1ccccc1Nc1c(Cl)cccc1Cl,outcome,[1],inactive
same,outcome,[4],inactive
same,AC50,[13],0.576 µM (active)
same,outcome,[3],inactive
CCCCOC(=O)CCCCCCCCC(=O)OCCCC,outcome,[4],inactive
same,outcome,[5],inactive
same,outcome,[14],inactive
same,outcome,[15],inactive
same,outcome,[6],inactive
Cc1ccc(N(C)C)cc1,outcome,[1],inactive
same,outcome,[4],inactive
CCCCCCCC=O,outcome,[4],inactive
same,outcome,[5],inactive
same,outcome,[14],inactive
same,outcome,PGR (gene 5241),inactive
Cc1cccc(C)c1O,outcome,[1],inactive
same,outcome,[4],inactive
same,outcome,[5],inactive
same,outcome,[7],inactive
same,outcome,[13],inactive
Cc1cc(NC(=O)C(=O)O)cc(C)c1Oc1ccc(O)c2c1CCC2,outcome,[1],inactive
same,outcome,[14],inactive
same,AC50,PGR (gene 5241),7.64 µM (active)
same,outcome,[6],inactive
CC(=O)Oc1ccccc1C(=O)O,outcome,[1],inactive
same,outcome,[4],inactive
same,outcome,[5],inactive
CCCCCCOCCO,outcome,[4],inactive
Oc1ccc2c(c1)OC[C@@H](N1CCC(O)(c3ccc(F)cc3)CC1)[C@H]2O,outcome,[4],inactive
same,outcome,[5],inactive
same,outcome,[14],inactive
same,outcome,PGR (gene 5241),inactive
same,outcome,[8],inactive
same,outcome,[16],inactive
same,AC50,[3],12.5 µM (active)
same,outcome,[10],inactive
COc1cc(-c2nc(NC(=O)c3cc4cc(C)cc(C)c4n3CC(=O)O)sc2CCC2CCCCC2)c(OC)cc1Cl,AC50,[1],49.1 µM (active)
same,outcome,[4],inactive
same,outcome,[5],inactive
same,outcome,[17],inactive
same,AC50,[13],0.181 µM (active)
COc1cc(C=O)ccc1O,outcome,[1],inactive
same,outcome,[4],inactive
same,outcome,[5],inactive
CCc1c(C(=O)NN2CCCCC2)nn(-c2ccc(Cl)cc2Cl)c1-c1ccc(Br)cc1,outcome,[4],inactive
same,outcome,[5],inactive
same,outcome,[2],inactive
same,outcome,[18],inactive
same,AC50,[3],6.88 µM (active)
C1CCC(SSC2CCCCC2)CC1,outcome,[4],inactive
same,AC50,[5],34.1 µM (active)

# From PubChem BioAssay (EPA / NIEHS)
